From PubChem BioAssay AID1159580 (chemical genetic matrix, 2015)
“And” between values parts separate entries of the source, which are not always exact repeats. Identical values can stand only once. In all, about 5,500 compounds went through this assay and about 2,000 (36%) were called active. Roughly 18% stayed inconclusive and do not appear here. No stated cut-off is given here; in the data, active means normalized growth mostly below about 0.91 (no sharp cut-off); inconclusive means no clear call, values can overlap the other calls; inactive means mostly above about 0.92. Some of the results follow.

Assay: chemical genetic growth profiling, strain panel (AID 1159580);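 further: tested at 20 µM; growth read once vehicle control cultures reached saturation at 30 °C; 1 = growth at the plate median or of vehicle wells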
Conditions: S. cerevisiae deletion strains, growth OD

Measured: normalized growth

Cc1ncc(CNC(=O)N(CCCl)N=O)c(N)n1
inactive: locus YAL013W, strain DEP1, stronger effect = lower value 1.01 and 1 | locus YAL021C, strain ccr4, stronger effect = lower value 0.948 | locus YAL026C, strain drs2, stronger effect = lower value 1.02 | locus YAL030W, strain snc1, stronger effect = lower value 1.01 | locus YAL040C, strain CLN3, stronger effect = lower value 0.981 | locus YBL061C, strain skt5, stronger effect = lower value 1.01 | locus YBR009C, strain hhf1, stronger effect = lower value 0.992 | locus YBR021W, strain FUR4, stronger effect = lower value 0.994 | locus YBR023C, strain chs3, stronger effect = lower value 1 | locus YBR171W, strain sec66, stronger effect = lower value 1.02 | locus YBR229C, strain ROT2, stronger effect = lower value 1.03 | locus YBR231C, strain swc5, stronger effect = lower value 1.03 | locus YBR279W, strain paf1, stronger effect = lower value 1 | locus YCL011C, strain gbp2, stronger effect = lower value 1 | locus YCL016C, strain dcc1, stronger effect = lower value 0.978 | locus YCL029C, strain bik1, stronger effect = lower value 0.985 | locus YCL061C, strain MRC1 (second series), stronger effect = lower value 1 | locus YCL061C, strain MRC1, stronger effect = lower value 0.999 | locus YCL069W, strain vba3, stronger effect = lower value 1.01 | locus YCR088W, strain abp1, stronger effect = lower value 1.01 | locus YDL005C, strain med2, stronger effect = lower value 1.01 | locus YDL035C, strain GPR1, stronger effect = lower value 1 | locus YDL040C, strain nat1, stronger effect = lower value 1.02 | locus YDL074C, strain BRE1, stronger effect = lower value 1.02 | locus YDL101C, strain DUN1, stronger effect = lower value 1.01 | locus YDL134C, strain PPH21, stronger effect = lower value 1.03 | locus YDL185W, strain tfp1, stronger effect = lower value 0.985 | locus YDL192W, strain arf1, stronger effect = lower value 0.997 | locus YDR001C, strain nth1, stronger effect = lower value 1.01 | locus YDR069C, strain doa4, stronger effect = lower value 1.02 | locus YDR101C, strain arx1, stronger effect = lower value 0.983 | locus YDR137W, strain rgp1, stronger effect = lower value 1.04 | locus YDR150W, strain NUM1, stronger effect = lower value 1.03 and 0.998 | locus YDR159W, strain sac3, stronger effect = lower value 1.08 | locus YDR162C, strain NBP2, stronger effect = lower value 1 | locus YDR195W, strain ref2 0.993 | locus YDR297W, strain sur2, stronger effect = lower value 1.02 | locus YDR318W, strain mcm21, stronger effect = lower value 1 | locus YDR334W, strain swr1, stronger effect = lower value 1.02 | locus YDR335W, strain msn5, stronger effect = lower value 1.01 | locus YDR363W, strain ESC2, stronger effect = lower value 1 | locus YDR388W, stronger effect = lower value 0.986 | locus YDR392W, strain spt3, stronger effect = lower value 0.917 | locus YDR502C, strain sam2, stronger effect = lower value 0.99 | locus YEL003W, strain gim4, stronger effect = lower value 1.01 | locus YEL037C, strain rad23, stronger effect = lower value 1.01 | locus YEL061C, strain CIN8 (second series), stronger effect = lower value 1.01 | locus YEL061C, strain CIN8, stronger effect = lower value 1.02 | locus YER002W, strain NOP16, stronger effect = lower value 1 | locus YER015W, strain faa2, stronger effect = lower value 0.982 | locus YER016W, strain bim1, stronger effect = lower value 1.02 | locus YER110C, stronger effect = lower value 0.979 | locus YER111C, strain swi4, stronger effect = lower value 1.01 | locus YER155C, strain BEM2 (second series), stronger effect = lower value 1.03 | locus YER155C, strain BEM2, stronger effect = lower value 1 | locus YER167W, strain BCK2, stronger effect = lower value 1.01 | locus YFR010W, strain ubp6, stronger effect = lower value 1.01 | locus YGL078C, strain dbp3, stronger effect = lower value 0.991 | locus YGL086W, strain mad1, stronger effect = lower value 1 | locus YGL167C, strain pmr1, stronger effect = lower value 1 | locus YGL173C, strain kem1, stronger effect = lower value 1.01 | locus YGL227W, strain vid30, stronger effect = lower value 1.01 | locus YGL240W, strain doc1, stronger effect = lower value 1.01 | locus YGL248W, strain PDE1, stronger effect = lower value 1.02 | locus YGL253W, strain hxk2, stronger effect = lower value 1.01 | locus YGR078C, strain PAC10, stronger effect = lower value 1.01 | locus YGR135W, strain pre9, stronger effect = lower value 1 | locus YGR229C, strain SMI1, stronger effect = lower value 0.994 | locus YGR252W, strain gcn5, stronger effect = lower value 0.976 | locus YHR013C, strain ard1, stronger effect = lower value 1 | locus YHR027C, strain rpn1, stronger effect = lower value 1.04 | locus YHR030C, strain SLT2, stronger effect = lower value 1.02 and 0.958 | locus YHR079C, strain IRE1 (second series), stronger effect = lower value 0.984 | locus YHR079C, strain IRE1, stronger effect = lower value 0.957 | locus YHR094C, strain hxt1, stronger effect = lower value 0.989 | locus YHR129C, strain ARP1, stronger effect = lower value 1.02 | locus YHR142W, strain chs7, stronger effect = lower value 1.01 | locus YHR200W, strain rpn10, stronger effect = lower value 0.988 | locus YIL066C, strain RNR3, stronger effect = lower value 1.02 | locus YIL073C, strain SPO22, stronger effect = lower value 0.994 | locus YIL125W, strain kgd1, stronger effect = lower value 0.995 | locus YIR030C, strain dcg1, stronger effect = lower value 0.987 | locus YJL092W, strain hpr5, stronger effect = lower value 0.978 | locus YJL095W, strain BCK1 (second series), stronger effect = lower value 1.03 | locus YJL095W, strain BCK1, stronger effect = lower value 0.999 and 0.951 | locus YJL115W, strain asf1, stronger effect = lower value 1.01 | locus YJL129C, strain trk1, stronger effect = lower value 1.03 | locus YJL134W, strain LCB3, stronger effect = lower value 1.02 | locus YJL154C, strain vps35, stronger effect = lower value 1.01 | locus YJL164C, strain tpk1, stronger effect = lower value 0.988 | locus YJL166W, strain qcr8, stronger effect = lower value 1.01 | locus YJL168C, strain set2, stronger effect = lower value 0.99 | locus YJL187C, strain SWE1 (second series), stronger effect = lower value 1.02 | locus YJL187C, strain SWE1, stronger effect = lower value 0.993 | locus YJR043C, strain POL32, stronger effect = lower value 0.902 | locus YJR066W, strain TOR1, stronger effect = lower value 0.901
